For five compounds, composite z-score and z-score results are on record in PubChem BioAssay.

Test [1] deals with PRMT1 (protein arginine N-methyltransferase 1). Briefly: PRMT1 binders on small-molecule microarrays, primary screen, biochemical, small-molecule microarray, 635 nm fluorescence (AID 1088).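 Also: binding of Prmt1 protein to compounds spotted on small-molecule microarray slides.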 As to conditions: small-molecule microarray binding, higher = more signal.
Test [2] can be described thus: yeast growth modulation, basal conditions, primary screen, YJM789 clinical isolate, OD600, 24 h (AID 1089).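 Also: growth of clinical yeast isolate S. cerevisiae YJM 789 seeded 1000 cells per well; test concentration not given here.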 The settings on record: S. cerevisiae YJM789 growth, higher = more signal, called active from +8 up or from −8 down.
A short description of test [3]: fission yeast growth modulation, primary screen, strain 972, OD600, 24 h, no modulator (AID 1090).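 Also: basal condition with compound alone and no growth modifier present; test concentration not given here.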 As to conditions: S. pombe 972 growth, higher = more signal, called active from +8 up or from −8 down.
The nature of test [4]: S. cerevisiae growth modulation with rapamycin, primary screen, strain BY4716, OD600, 96 h (AID 1091). Also: test concentration not given here. The settings on record: higher = more signal, called active from +8 up or from −8 down.
Test [5] addresses Torsin-1A-interacting protein 2 (Homo sapiens) (UniProt Q8NFQ8). Briefly: LULL1 binders on small-molecule microarray, primary screen, cell lysate, human LULL1 lysate, 635/667 nm fluorescence (AID 1092).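 Also: probe is lysate of COS7 cells overexpressing human LULL1; score merges per-feature 667 nm fluorescence with signal-to-noise.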 As to conditions: hLULL1 lysate binding, 635 nm fluorescence, higher = more signal.
Test [6] can be described thus: E. coli growth modulation, two-sided OD650, primary screen, E. coli filamentation project, strain DRC41, 24 h (AID 1093).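 Also: MC1000 strain lacking acrAB efflux and sulA so SOS filamentation is blocked; test concentration not given here.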 The settings on record: OD650, 24 h, higher = more signal, called active from +8 up or from −8 down.
Test [7] in a line: small-molecule microarray binders of probe aLefty2, primary screen, biochemical, biotinylated probe, 635/667 nm fluorescence (AID 1094).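 Also: score merges spot fluorescence near 667 nm with spot signal-to-noise ratio.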 As to conditions: higher = more signal.
For test [8], the system named is Noggin (protein binding on small-molecule microarray). Description: Noggin binders on small-molecule microarray, primary screen, biochemical, 635/667 nm fluorescence (AID 1095).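 Also: score merges 667 nm feature fluorescence with signal to noise over triplicate slides.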 As to conditions: 635 nm fluorescence, higher = more signal.
Test [9] deals with Neurogenic locus notch homolog protein 3 (Homo sapiens) (UniProt Q9UM47). Description: NOTCH3 binders on small-molecule microarray, primary screen, biochemical, 635/667 nm fluorescence (AID 1096). The settings on record: NOTCH3 binding, 635 nm fluorescence, higher = more signal.
The nature of test [10]: small-molecule microarray binders of probe aEGFR, primary screen, biochemical, biotinylated probe, 635/667 nm fluorescence (AID 1097).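 Also: probe is a biotinylated anti-EGFR antibody binding compounds printed on slides; score combines fluorescence near 667 nm and signal to noise of each spot.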 As to conditions: higher = more signal.
Test [11] relates to Plasmodium falciparum Sir2 (PF13_0152, Sir2A). Description: pfSir2 binders on small-molecule microarrays, primary screen, biochemical, small-molecule microarray, 635 nm fluorescence (AID 1098).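 Also: score merges spot fluorescence intensity with its signal-to-noise ratio.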 As to conditions: small-molecule microarray binding, fluorescence 635 nm; higher = more signal.
A short description of test [12]: small-molecule microarray binders of probe aDKK1, primary screen, biochemical, biotinylated probe, 635/667 nm fluorescence (AID 1099).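 Also: score merges 667nm spot fluorescence with signal to noise across triplicate slides; reference of the scale not given here.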 As to conditions: higher = more signal.
A short description of test [13]: small-molecule microarray binders of probe aCHRDL2, primary screen, biochemical, biotinylated probe, 635/667 nm fluorescence (AID 1100). As to conditions: higher = more signal.
Test [14] in a line: splicing luciferase reporter signal modulators, primary screen, spliceosome inhibition project, cell-based, HEK293, splice +/- reporter (AID 1101).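 Also: HEK293 cells carrying a splicing-competent luciferase reporter gene; test concentration not given here.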 The settings on record: luminescence, 24 h, higher = more signal, called active from +8 up or from −8 down. In general terms: Reporter assays use an easily measured gene product as a stand-in for the process of interest.
For test [15], the target named is Fibroblast growth factor 10 (Homo sapiens) (UniProt O15520). Description: FGF10 binders on small-molecule microarrays, primary screen, biochemical, small-molecule microarray, 635 nm fluorescence (AID 1102). As to conditions: FGF10 binding, fluorescence 635 nm, higher = more signal.
The test system of test [16] is glycogen synthase kinase-3 (GSK3A per assay name; protocol says GSK3B). Description: GSK3 binders on small-molecule microarrays, primary screen, biochemical, small-molecule microarray, 635 nm fluorescence, GSK3A (AID 1103). Also: the record names both GSK3A and GSK3B. The settings on record: small-molecule microarray binding, fluorescence 635 nm; higher = more signal.
For test [17], the target named is Epidermal growth factor receptor (Homo sapiens) (UniProt P00533). Briefly: EGFR binders on small-molecule microarrays, primary screen, biochemical, small-molecule microarray, 635 nm fluorescence (AID 1104).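 Also: score merges 667 nm emission intensity with spot signal to noise over triplicate slides.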 The settings on record: EGFR binding, higher = more signal.
Test [18] concerns the target Follistatin-related protein 3 (Homo sapiens) (UniProt O95633). Description: FSTL3 binders on small-molecule microarrays, primary screen, biochemical, small-molecule microarray, 635 nm fluorescence (AID 1105).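 Also: score merges emission near 667 nm and signal to noise per printed spot across three slides.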 As to conditions: FSTL3 binding, higher = more signal.
For test [19], the target named is Dickkopf-related protein 1 (Homo sapiens) (UniProt O94907). Briefly: DKK1 binders on small-molecule microarrays, primary screen, biochemical, small-molecule microarray, 635 nm fluorescence scan (AID 1106).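 Also: score merges emission near 667 nm with signal to noise over three replicate slides.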 The settings on record: DKK1 binding, higher = more signal.
Test [20] concerns Inhibin beta A chain (activin A). Description: INHBA (activin A) binders on microarrays, primary screen, biochemical, small-molecule microarray, 635 nm fluorescence scan (AID 1107).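 Also: mouse activin A protein probed at 4.33 µg/mL on printed slides; score merges bound-protein fluorescence near 667 nm with spot signal-to-noise.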 As to conditions: small-molecule microarray binding, higher = more signal.

Active and inactive are the calls of the source.

Chain of Fibroblast growth factor 10 (Homo sapiens) (O15520 whole entry, looked up): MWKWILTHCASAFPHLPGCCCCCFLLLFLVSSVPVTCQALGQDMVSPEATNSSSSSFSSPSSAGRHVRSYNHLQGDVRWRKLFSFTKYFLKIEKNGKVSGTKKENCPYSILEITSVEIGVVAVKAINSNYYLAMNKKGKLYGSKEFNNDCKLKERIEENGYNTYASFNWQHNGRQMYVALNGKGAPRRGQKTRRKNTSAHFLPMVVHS
Chain of Epidermal growth factor receptor (Homo sapiens) (P00533 whole entry, looked up): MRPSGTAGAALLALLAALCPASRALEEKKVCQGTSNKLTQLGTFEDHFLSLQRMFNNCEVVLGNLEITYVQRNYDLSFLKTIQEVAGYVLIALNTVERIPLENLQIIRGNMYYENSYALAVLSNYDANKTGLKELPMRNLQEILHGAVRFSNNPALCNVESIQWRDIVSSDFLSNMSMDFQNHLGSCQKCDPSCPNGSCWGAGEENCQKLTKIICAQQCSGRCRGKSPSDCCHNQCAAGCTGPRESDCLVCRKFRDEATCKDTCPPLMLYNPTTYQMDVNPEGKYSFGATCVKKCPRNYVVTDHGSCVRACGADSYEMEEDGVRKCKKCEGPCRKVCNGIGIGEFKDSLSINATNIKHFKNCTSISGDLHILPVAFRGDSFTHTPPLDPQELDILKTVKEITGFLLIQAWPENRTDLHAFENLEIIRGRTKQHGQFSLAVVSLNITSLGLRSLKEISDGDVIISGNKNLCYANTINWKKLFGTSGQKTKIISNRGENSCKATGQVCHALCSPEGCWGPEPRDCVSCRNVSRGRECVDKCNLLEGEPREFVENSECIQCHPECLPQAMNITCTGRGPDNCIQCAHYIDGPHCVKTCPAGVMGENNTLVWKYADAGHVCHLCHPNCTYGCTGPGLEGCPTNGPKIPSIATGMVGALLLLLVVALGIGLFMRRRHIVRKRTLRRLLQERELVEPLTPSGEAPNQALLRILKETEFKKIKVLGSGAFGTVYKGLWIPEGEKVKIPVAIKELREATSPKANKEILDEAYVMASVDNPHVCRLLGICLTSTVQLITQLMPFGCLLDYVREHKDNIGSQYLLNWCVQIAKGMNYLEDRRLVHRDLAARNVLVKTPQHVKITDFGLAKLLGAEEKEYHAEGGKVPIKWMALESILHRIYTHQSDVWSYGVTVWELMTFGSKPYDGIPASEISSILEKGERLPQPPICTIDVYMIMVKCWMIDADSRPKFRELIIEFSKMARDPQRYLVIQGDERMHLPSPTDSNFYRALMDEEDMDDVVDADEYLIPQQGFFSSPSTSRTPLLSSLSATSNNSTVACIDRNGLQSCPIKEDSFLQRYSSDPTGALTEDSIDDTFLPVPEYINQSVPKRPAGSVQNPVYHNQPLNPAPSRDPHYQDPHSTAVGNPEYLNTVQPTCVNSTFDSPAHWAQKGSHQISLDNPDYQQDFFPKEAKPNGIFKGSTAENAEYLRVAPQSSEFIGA
Chain of Neurogenic locus notch homolog protein 3 (Homo sapiens) (Q9UM47 whole entry, looked up): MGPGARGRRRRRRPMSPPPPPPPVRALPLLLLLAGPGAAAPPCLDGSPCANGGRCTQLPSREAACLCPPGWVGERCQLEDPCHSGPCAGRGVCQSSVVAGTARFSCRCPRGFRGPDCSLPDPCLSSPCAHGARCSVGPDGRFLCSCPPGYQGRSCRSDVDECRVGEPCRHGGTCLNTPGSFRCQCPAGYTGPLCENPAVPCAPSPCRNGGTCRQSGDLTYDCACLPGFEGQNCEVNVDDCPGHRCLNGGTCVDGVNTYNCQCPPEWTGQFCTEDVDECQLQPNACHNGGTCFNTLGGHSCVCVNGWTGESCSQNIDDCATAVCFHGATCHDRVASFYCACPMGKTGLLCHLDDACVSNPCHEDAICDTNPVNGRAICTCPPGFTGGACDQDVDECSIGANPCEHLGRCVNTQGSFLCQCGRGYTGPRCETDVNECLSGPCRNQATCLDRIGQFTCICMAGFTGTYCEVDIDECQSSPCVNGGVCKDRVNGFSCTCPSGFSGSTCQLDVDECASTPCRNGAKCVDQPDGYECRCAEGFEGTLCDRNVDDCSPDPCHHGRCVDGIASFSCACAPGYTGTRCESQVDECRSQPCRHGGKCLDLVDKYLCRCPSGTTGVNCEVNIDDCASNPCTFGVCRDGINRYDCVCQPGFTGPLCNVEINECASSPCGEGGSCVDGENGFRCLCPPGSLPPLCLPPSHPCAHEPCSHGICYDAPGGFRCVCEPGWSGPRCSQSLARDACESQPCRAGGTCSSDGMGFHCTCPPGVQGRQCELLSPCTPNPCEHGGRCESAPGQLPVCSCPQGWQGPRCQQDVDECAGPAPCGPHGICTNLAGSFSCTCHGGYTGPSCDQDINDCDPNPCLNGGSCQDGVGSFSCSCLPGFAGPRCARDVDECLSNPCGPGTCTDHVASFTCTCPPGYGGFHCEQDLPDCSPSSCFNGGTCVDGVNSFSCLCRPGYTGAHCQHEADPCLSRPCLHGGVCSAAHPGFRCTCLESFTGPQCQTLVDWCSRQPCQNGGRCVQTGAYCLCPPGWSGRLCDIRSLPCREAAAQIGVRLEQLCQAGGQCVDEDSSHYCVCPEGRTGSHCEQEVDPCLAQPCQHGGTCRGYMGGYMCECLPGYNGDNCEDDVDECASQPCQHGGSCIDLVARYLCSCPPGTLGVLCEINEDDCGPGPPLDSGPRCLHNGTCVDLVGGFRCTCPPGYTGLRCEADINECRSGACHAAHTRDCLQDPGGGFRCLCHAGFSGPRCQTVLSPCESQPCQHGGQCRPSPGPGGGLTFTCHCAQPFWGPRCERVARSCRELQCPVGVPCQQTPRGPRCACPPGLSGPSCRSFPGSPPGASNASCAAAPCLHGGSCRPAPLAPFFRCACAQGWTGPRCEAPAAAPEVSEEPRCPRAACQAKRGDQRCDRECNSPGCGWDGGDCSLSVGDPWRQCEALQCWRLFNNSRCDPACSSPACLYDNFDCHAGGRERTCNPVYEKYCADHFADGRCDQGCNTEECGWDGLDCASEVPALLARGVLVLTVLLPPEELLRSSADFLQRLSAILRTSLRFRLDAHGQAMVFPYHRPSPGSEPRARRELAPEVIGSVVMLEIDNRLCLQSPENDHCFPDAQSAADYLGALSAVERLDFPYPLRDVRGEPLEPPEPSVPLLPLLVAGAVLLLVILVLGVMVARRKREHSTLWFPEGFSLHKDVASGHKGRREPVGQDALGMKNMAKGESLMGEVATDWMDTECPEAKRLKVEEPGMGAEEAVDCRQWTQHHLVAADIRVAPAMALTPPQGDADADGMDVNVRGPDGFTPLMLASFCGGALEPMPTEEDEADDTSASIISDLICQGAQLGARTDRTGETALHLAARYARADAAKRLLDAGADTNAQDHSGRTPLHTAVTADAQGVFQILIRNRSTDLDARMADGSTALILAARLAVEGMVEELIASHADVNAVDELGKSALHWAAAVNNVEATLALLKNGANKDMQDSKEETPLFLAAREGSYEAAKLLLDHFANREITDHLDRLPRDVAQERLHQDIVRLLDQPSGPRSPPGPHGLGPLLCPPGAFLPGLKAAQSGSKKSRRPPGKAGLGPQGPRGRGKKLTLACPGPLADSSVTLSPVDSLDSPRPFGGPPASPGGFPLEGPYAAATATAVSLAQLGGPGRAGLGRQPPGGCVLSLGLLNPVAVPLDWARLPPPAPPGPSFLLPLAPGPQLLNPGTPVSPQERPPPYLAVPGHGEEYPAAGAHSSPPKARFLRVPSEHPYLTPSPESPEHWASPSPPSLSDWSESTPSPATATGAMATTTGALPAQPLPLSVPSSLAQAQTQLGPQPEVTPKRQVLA
Chain of Torsin-1A-interacting protein 2 (Homo sapiens) (Q8NFQ8 whole entry, looked up): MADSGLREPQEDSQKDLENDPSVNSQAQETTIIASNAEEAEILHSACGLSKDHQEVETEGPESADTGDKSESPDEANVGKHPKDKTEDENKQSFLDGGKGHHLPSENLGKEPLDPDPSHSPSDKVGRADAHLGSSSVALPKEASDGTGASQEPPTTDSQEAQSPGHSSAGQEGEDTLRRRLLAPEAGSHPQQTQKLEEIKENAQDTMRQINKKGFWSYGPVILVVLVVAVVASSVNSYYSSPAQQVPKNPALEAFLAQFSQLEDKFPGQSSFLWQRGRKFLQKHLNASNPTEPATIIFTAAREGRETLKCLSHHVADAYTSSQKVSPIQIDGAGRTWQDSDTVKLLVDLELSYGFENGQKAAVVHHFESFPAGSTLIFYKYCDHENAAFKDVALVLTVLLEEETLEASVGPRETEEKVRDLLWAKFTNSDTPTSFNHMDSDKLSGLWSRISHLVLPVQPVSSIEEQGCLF
Chain of Follistatin-related protein 3 (Homo sapiens) (O95633 whole entry, looked up): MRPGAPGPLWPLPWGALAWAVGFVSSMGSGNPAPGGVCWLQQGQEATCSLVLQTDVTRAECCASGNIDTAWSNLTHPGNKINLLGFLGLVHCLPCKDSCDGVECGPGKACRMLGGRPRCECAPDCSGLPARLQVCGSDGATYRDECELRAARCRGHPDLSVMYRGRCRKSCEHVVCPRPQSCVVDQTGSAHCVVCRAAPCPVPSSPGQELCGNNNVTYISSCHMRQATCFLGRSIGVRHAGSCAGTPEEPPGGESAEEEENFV
Chain of Dickkopf-related protein 1 (Homo sapiens) (O94907 whole entry, looked up): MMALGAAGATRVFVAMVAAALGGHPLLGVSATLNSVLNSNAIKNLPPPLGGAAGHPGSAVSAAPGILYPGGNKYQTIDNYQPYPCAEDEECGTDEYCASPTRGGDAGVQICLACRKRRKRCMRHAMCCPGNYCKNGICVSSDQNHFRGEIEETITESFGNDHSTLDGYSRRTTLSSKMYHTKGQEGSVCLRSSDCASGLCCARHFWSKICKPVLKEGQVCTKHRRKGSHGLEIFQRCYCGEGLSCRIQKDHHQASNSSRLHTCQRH

In the case of `COc1c(C)cc(-c2cc3c(c(Cc4ccccc4)n2)[Si](C(C)C)(C(C)C)OC3)cc1C`, the composite z-score was -0.13 in test [1]; 0.323 in [5]; -0.157 in test [7]; 0.529 in test [8]; 0.598 in [9]; -0.0509 in test [10]. Also, the composite z-score is 0.214 in test [11]; -0.0724 in test [12]; -0.313 in [13]; 0.0744 in test [15]; -0.0485 in test [16]; 0.181 in test [17]. For the same compound, the figures for the composite z-score in [18], in test [19] and in test [20] were 0.235, 0.0324 and 0.137, respectively. In addition, the z-score in test [2] is 0.784 (inactive); in test [3], 0.567 (inactive); in test [4], 1.04 (inactive); in test [6], -0.733 (inactive); in test [14], -0.206 (inactive).

For the compound `C=CC[C@]1(C(=O)N(C)C)N=C(c2ccc(OCCCO)cc2)O[C@H]1c1ccccc1N=[N+]=[N-]`, the composite z-score came out at 1.48 in test [1]; 3.2 in test [5]; 0.285 in test [7]; 0.464 in test [8]; 1.03 in test [9]; 0.0651 in [10]. The composite z-score was 0.265 in test [11]; 0.776 in [12]; 1.14 in test [13]; 0.762 in [15]; 0.346 in test [16]; -0.257 in test [17]. The composite z-score in test [18] was 0.859; in [19] it was -0.367; in [20] it was 0.889. For the same compound, the z-score was 0.0061 (inactive) in test [2]; -0.102 (inactive) in test [3]; -0.317 (inactive) in test [4]; 0.394 (inactive) in [6]; -0.288 (inactive) in [14].

For the compound `COC(=O)[C@@]1(Cc2ccc(OC)cc2)[C@H]2c3cc(C(=O)N(C)C)n(Cc4nc5ccccc5[nH]4)c3C[C@H]2CN1C(=O)c1ccccc1`, the composite z-score in test [1] turned out to be 0.777; in test [5], 3.61; in [7], 0.3; in test [8], 0.493; in [9], 1.02; in [10] it was 0.329. The composite z-score in test [11] turned out to be 0.432; in [12] it was 0.956; in [13] it was 0.958; in [15], 1.09; in test [16] it was 1.23; in [17] it was 0.0916. The composite z-score was 1.35 in [18], -0.463 in [19] and 0.777 in test [20]. Besides, the z-score is 0.591 (inactive) in test [2]; 1.49 (inactive) in test [3]; 6.95 (inactive) in [4]; -0.648 (inactive) in test [6]; -1.21 (inactive) in [14].

Consider `C[C@H]1C2=C3C(CC[C@H]4C(OCc5ccc(F)cc5C(F)(F)F)OC[C@](C)([C@@H]34)N(C(=O)OC(C)(C)C)C2)C2COC(=O)OCC21` (stereo not given in full), for which the composite z-score in test [1] was 0.63; in [5], 3.52; in test [7], 0.453; in [8], -0.618; in test [9], 1.07; in [10] it was -0.019. The composite z-score in test [11] worked out at 0.0559; in test [12], 0.457; in [13] it was 1.28; in test [15], 0.0151; in test [16] it was 0.987; in test [17], 0.0472. Further, the composite z-score in test [18] was 0.768; in test [19], -0.648; in [20] it was 0.572. In addition, the z-score is -0.271 (inactive) in test [2]; -1.22 (inactive) in test [3]; 0.258 (inactive) in test [4]; -1.4 (inactive) in [6]; -0.848 (inactive) in test [14].

For the compound `CC=CC(O)C1C=CC2C(=O)N(C)C(=O)C2N1N1CCCCC1` (stereo not given), the composite z-score in test [1] is 1.34; in [5], 3.52; in [7] it was 0.0974; in test [8], 0.605; in [9] it was 1.09; in test [10], -0.115. Further, the composite z-score in test [11] came to 1.11; in test [12], 0.123; in test [13], 0.452; in [15], 0.888; in test [16], 1.23; in [17], 0.519. In addition, the composite z-score is 1.26 in [18], 0.22 in [19] and 0.898 in test [20]. Moreover, the z-score in test [2] is -0.322 (inactive); in test [3], 1.01 (inactive); in test [4] it was -0.207 (inactive); in test [6], -1.53 (inactive); in test [14], 0.661 (inactive).
